The campaign covered roughly 190,000 compounds. About 570 (0.3%) were called active.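 How the source made its calls: active means z-score above 3 at 5 µM with at least 500 cells counted in the well; inconclusive means wells under 500 cells, flagged as cytotoxic or low count; inactive means the rest.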 This excerpt belongs to a sample that is enriched for actives.
assay: up-regulation of insulin promoter-GFP reporter – imaging, high-content screening, mouse beta cells (AID 1625); details: MIN6 insulin promoter-GFP reporter, at 5 µM; cell count: measured here: cytotoxicity, nuclei count; z-score: stronger effect = higher value;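 on cell count: total cells summed across four imaged fields per well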

Structure (SMILES)	cell count [cells]	z-score
O=C(O)C#Cc1cccc2ccccc12	952	-0.45 (inactive)
C1=C(N2CCOCC2)/C(=C/c2nc3ccccc3[nH]2)CC1	905	3.43 (active)
O=C(Nc1nnc(SCc2c(Cl)cccc2Cl)s1)c1cccc([N+](=O)[O-])c1	1070	0.41 (inactive)
S=c1[nH]nc(-c2cccs2)n1/N=C/c1cn(-c2ccccc2)nc1-c1ccc(Cl)cc1	941	-0.14 (inactive)
CCc1ccc(NC(=O)N[C@H](C(=O)O)C(C)CC)cc1 (some centres undefined)	978	0.03 (inactive)
O=C(CS(=O)(=O)Cc1ccccc1)NCC1CCCO1 (centres undefined)	1220	-0.17 (inactive)
O=C(NNC(=S)NC(=O)c1cn(-c2ccccc2)nc1-c1ccccc1)c1ccncc1	1140	-0.61 (inactive)
Cc1ccccc1NC(=S)NNC(=O)c1cccc(Br)c1	1120	0.03 (inactive)
Cc1occc1C(=O)N1CCCc2ccccc21	1220	0.1 (inactive)
CCOC(=O)C1CCN(C(=O)Nc2ccc(C)c(Cl)c2)CC1	1020	-0.22 (inactive)
CCOc1ccc(NC(=S)N2CCCCCC2)cc1	1240	-0.11 (inactive)
O=C(COC(=O)CNC(=O)c1ccco1)Nc1ccc(F)cc1	1320	-0.26 (inactive)
Cc1nc(COc2cccc(Cl)c2)sc1C(=O)/C=C/N(C)C	1040	0.55 (inactive)
CN(CC(=O)Nc1ccc(F)cc1)CC(=O)Nc1ccc(Cl)c(S(=O)(=O)N2CCOCC2)c1	1070	-0.46 (inactive)
Cc1cc2nc3c(=O)n(Cc4ccccc4)c(=O)[nH]c3nc2cc1N	1490	12.1 (active)
CC(=O)c1ccc(-c2ccc(Cn3c(C)nc4cc(N)c(C)nc43)cc2)cc1	1520	0.28 (inactive)
O=C(CN1C(=O)CC(c2ccccc2)S(=O)(=O)c2ccccc21)NC1CCCC1 (centres undefined)	1220	-1.1 (inactive)

— PubChem BioAssay AID1625 (Sanford-Burnham Center for Chemical Genomics, 2009)
